Measurements as given in PubChem BioAssay (Tox21).
Records with an inconclusive call do not appear. The source made the active and inactive calls. Calls follow the shape of the dose curve; as a rule, active = well fitted curve in the direction sought with a large enough effect in the repeat runs; inconclusive = weak or mixed curves; inactive = no such curve, though single readings can be large; an effect the other way counts as inactive or inconclusive.

How the values were obtained:
[1] = qHTS RealTime-Glo MT Cell Viability Assay in HEK293 cells - 32 hour (AID 1224868); also: top concentration of the series differs between compounds; nearly all actives have a fitted effect of over 50% in size
Outline: (§1)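 Homogeneous bioluminescent viability format in HEK293 cells (600 cells/well). Following 5 h at 37 C/5% CO2, 23 nL compound was pintooled; the signal was measured repeatedly during 40 h incubation.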

[2] = A CellTox Green Cytotoxicity Assay to monitor cytotoxicity in HEK293 cells - 0 hour (AID 1224869); also: nearly all actives have a fitted effect of over 50% in size
Outline: (§2)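 Nonlytic real-time cytotoxicity: HEK293 + CellTox Green reagent plated, 5 h preincubation, pintool compound addition (23 nL in DMSO), 37 C for 40 h, fluorescence measured at successive time points.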

[3] = qHTS RealTime-Glo MT Cell Viability Assay in HepG2 cells - 40 hour (AID 1224870); also: nearly all actives have a fitted effect of over 50% in size
Outline: (§3)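 HepG2 cells (600/well) mixed with RealTime-Glo MT reagent, settled 5 h at 37 C/5% CO2 before compound addition. Nonlytic NanoLuc luminescence from viable-cell prosubstrate reduction read repeatedly during 40 h treatment at 37 C.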

[4] = A CellTox Green Cytotoxicity Assay to monitor cytotoxicity in HEK293 cells - 40 hour (AID 1224871); also: nearly all actives have a fitted effect of over 45% in size
Outline: as §2

[5] = qHTS RealTime-Glo MT Cell Viability Assay in HEK293 cells - 16 hour (AID 1224872); also: top concentration of the series differs between compounds; nearly all actives have a fitted effect of over 50% in size
Outline: as §1

[6] = qHTS RealTime-Glo MT Cell Viability Assay in HepG2 cells - 8 hour (AID 1224873); also: nearly all actives have a fitted effect of over 55% in size
Outline: as §3

[7] = qHTS RealTime-Glo MT Cell Viability Assay in HEK293 cells - 40 hour (AID 1224874); settings: RealTime-Glo luminescence, hits give low values; also: nearly all actives have a fitted effect of over 50% in size
Outline: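 Cells were seeded together with NanoLuc luciferase and a prosubstrate that viable cells reduce to a luciferase substrate. After a 5 h incubation at 37 C/5% CO2, compounds were added and luminescence was measured repeatedly during 40 h of treatment.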

[8] = A CellTox Green Cytotoxicity Assay to monitor cytotoxicity in HEK293 cells - 24 hour (AID 1224875); also: series mostly up to about 77 µM; nearly all actives have a fitted effect of over 45% in size
Outline: as §2

[9] = A CellTox Green Cytotoxicity Assay to monitor cytotoxicity in HepG2 cells - 16 hour (AID 1224876); also: nearly all actives have a fitted effect of over 45% in size
Outline: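 Read-out is fluorescence of a cyanine dye excluded from live cells that stains DNA of dead HepG2 cells, with signal proportional to cytotoxicity. Plates were read at 0, 8, 16, 24, 32 and 40 h after compound addition.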

[10] = qHTS RealTime-Glo MT Cell Viability Assay in HepG2 cells - 32 hour (AID 1224877); also: nearly all actives have a fitted effect of over 55% in size
Outline: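 Cell number in HepG2 cultures estimated from NanoLuc luminescence generated by metabolic reduction of a prosubstrate by living cells. The homogeneous, nonlytic format allowed repeated reads at 0, 8, 16, 24, 32 and 40 h of compound exposure.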
% is scaled to controls: 0 for no effect and ±100 for the full control effect.

CCCCN=C(N)N=C(N)N
inactive: outcome [1] | outcome [2] | outcome [3] | Potency [4] | outcome [5] | outcome [6] | max response [7] -14.6% | Potency [8] | Potency [9] | outcome [10]

CN(C)CCCN(C)C
inactive: activity change, negative = cytotoxic [1] 0.277% [at 6.97 µM] | cytotoxicity [2] 0.262% [at 6.97 µM] | activity change, negative = cytotoxic [3] 1.14% [at 6.97 µM] | cytotoxicity increase [4] -1.24% [at 6.97 µM] | activity change, negative = cytotoxicity [5] -4.3% [at 6.97 µM] | viability change, negative = cytotoxic [6] 0.94% [at 6.97 µM] | max response [7] 0.838% | activity change [8] -1.21% [at 6.97 µM, hits give high values] | cytotoxicity increase [9] -15.4% [at 6.97 µM] | activity change, negative = cytotoxic [10] 0.21% [at 6.97 µM]

O=C1CCCc2c(O)cccc21
inactive: outcome [1] | outcome [2] | outcome [3] | Potency [4] | outcome [5] | outcome [6] | max response [7] 3.41% | Potency [8] | Potency [9] | outcome [10]

CC(=O)SC[C@@H](C)C(=O)N1CCC[C@H]1C(=O)N[C@@H](Cc1ccccc1)C(=O)O
inactive: outcome [1] | outcome [2] | outcome [3] | Potency [4] | outcome [5] | outcome [6] | max response [7] 3.03% | Potency [9] | outcome [10]

Cc1ccc(S(=O)(=O)NC(=O)NN2CC3CCCC3C2)cc1 (configuration not stated)
inactive: outcome [1] | outcome [2] | outcome [3] | Potency [4] | outcome [5] | outcome [6] | max response [7] 5.04% | Potency [8] | Potency [9] | outcome [10]

Cc1ccc(NC(N)=O)cc1
inactive: outcome [1] | outcome [2] | outcome [3] | Potency [4] | outcome [5] | outcome [6] | max response [7] 11.1% | Potency [8] | Potency [9] | outcome [10]

CN(C)CCC[C@@]1(c2ccc(F)cc2)OCc2cc(C#N)ccc21
inactive: outcome [1] | outcome [2] | outcome [3] | Potency [4] | outcome [5] | outcome [6] | max response [7] -9.59% | Potency [8] | Potency [9] | outcome [10]

CN(C)c1cc(NC(=O)CNC(C)(C)C)c(O)c2c1C[C@H]1C[C@H]3[C@H](N(C)C)C(=O)C(C(N)=O)=C(O)[C@@]3(O)C(=O)C1=C2O
inactive: outcome [1] | outcome [2] | outcome [3] | Potency [4] | outcome [5] | outcome [6] | max response [7] 2.22% | Potency [8] | Potency [9] | outcome [10]

Nc1nc(Cl)cc(Cl)n1
inactive: outcome [1] | outcome [2] | outcome [3] | Potency [4] | outcome [5] | outcome [6] | max response [7] 16.9% | Potency [8] | Potency [9] | outcome [10]

CCCCCC(=O)CC
inactive: outcome [1] | outcome [2] | outcome [3] | Potency [4] | outcome [5] | outcome [6] | max response [7] 19.7% | Potency [8] | Potency [9] | outcome [10]

CCC(C)(C)C
inactive: outcome [1] | outcome [2] | outcome [3] | Potency [4] | outcome [5] | outcome [6] | max response [7] 2.63% | Potency [8] | Potency [9] | outcome [10]

Cc1ccc2cccnc2c1
inactive: outcome [1] | outcome [2] | outcome [3] | Potency [4] | outcome [5] | outcome [6] | max response [7] 20.7% | Potency [8] | Potency [9] | outcome [10]

NC(=O)CC[C@@H](N)C(=O)O
inactive: outcome [1] | outcome [2] | outcome [3] | Potency [4] | outcome [5] | outcome [6] | max response [7] 8.04% | Potency [8] | Potency [9] | outcome [10]

COCCCOc1cc(C[C@@H](C[C@H](N)[C@@H](O)C[C@H](C(=O)NCC(C)(C)C(N)=O)C(C)C)C(C)C)ccc1OC
inactive: outcome [1] | outcome [2] | outcome [3] | Potency [4] | outcome [5] | outcome [6] | max response [7] 2.37% | Potency [8] | Potency [9] | outcome [10]

CCCCN1C(=O)c2ccccc2C1=O
inactive: outcome [1] | outcome [2] | outcome [3] | Potency [4] | outcome [5] | outcome [6] | max response [7] -3.23% | Potency [8] | outcome [10]

CC(CN1CC(=O)NC(=O)C1)N1CC(=O)NC(=O)C1 (configuration not stated)
inactive: outcome [1] | outcome [2] | outcome [3] | Potency [4] | outcome [5] | outcome [6] | max response [7] -4.03% | Potency [8] | Potency [9] | outcome [10]

CC(C)(C)OC(=O)c1ccccc1C(=O)O
inactive: outcome [1] | outcome [2] | outcome [3] | Potency [4] | outcome [5] | outcome [6] | max response [7] 0.795% | Potency [9] | outcome [10]

O=C(O)CCCCCCCCCC(=O)O
inactive: outcome [1] | outcome [2] | outcome [3] | Potency [4] | outcome [5] | outcome [6] | max response [7] 0.0039% | Potency [8] | Potency [9] | outcome [10]

COC(C)(C)CC(C)=O
inactive: outcome [1] | outcome [2] | outcome [3] | Potency [4] | outcome [5] | outcome [6] | max response [7] 1.4% | Potency [8] | Potency [9] | outcome [10]

CC[C@@]1(c2ccccc2)NC(=O)N(C)C1=O
inactive: outcome [1] | outcome [2] | outcome [3] | Potency [4] | outcome [5] | outcome [6] | max response [7] 14.4% | Potency [8] | Potency [9] | outcome [10]

Cc1cc(C)c(N)c(Cl)c1
inactive: outcome [1] | outcome [2] | outcome [3] | Potency [4] | outcome [5] | outcome [6] | max response [7] 2.65% | Potency [8] | Potency [9] | outcome [10]

CCOC(=O)CC
inactive: outcome [1] | outcome [2] | outcome [3] | Potency [4] | outcome [5] | outcome [6] | max response [7] 19% | Potency [8] | Potency [9] | outcome [10]
